# How the values were obtained:
# [1] = molecular target: ZNF721 full-length (Homo sapiens, UniProt Q8TF20-2 1-923); experiment: HT-SELEX; 20 mM HEPES pH 7, 140 mM KCl, 5 mM NaCl, 1 mM K2HPO4, 2 mM MgSO4, 100 uM EGTA, ZnSO4, 0.1% Tween20; room temperature, 1 h; high values mean tight binding; conditions: protein: ivt; tags: eGFP (N-terminal); dsDNA, one strand shown
# Method in brief: (§1)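 In HEPES/KCl low-stringency buffer with Tween20, a bead-immobilised tagged transcription factor (full-length or DNA-binding-domain fragment, from HEK293 lysate or cell-free extract) was incubated with a randomized 40-base DNA library for 1 h at room temperature. DNA retained after washing was heat-eluted, amplified by PCR over successive cycles and Illumina-sequenced, giving ~3 million 60 bp reads per sample. The reported binding signal, a relative k-mer count in those selected reads, rises with tighter binding.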
# [2] = molecular target: ZNF721 DBD2 (Homo sapiens, UniProt Q8TF20-2 395-923); experiment: as above; conditions: protein: ivt; tags: eGFP (N-terminal); dsDNA, one strand shown
# Method in brief: as §1
# Chain of ZNF721 full-length (Q8TF20 other isoform, or with tags, fused parts or gaps): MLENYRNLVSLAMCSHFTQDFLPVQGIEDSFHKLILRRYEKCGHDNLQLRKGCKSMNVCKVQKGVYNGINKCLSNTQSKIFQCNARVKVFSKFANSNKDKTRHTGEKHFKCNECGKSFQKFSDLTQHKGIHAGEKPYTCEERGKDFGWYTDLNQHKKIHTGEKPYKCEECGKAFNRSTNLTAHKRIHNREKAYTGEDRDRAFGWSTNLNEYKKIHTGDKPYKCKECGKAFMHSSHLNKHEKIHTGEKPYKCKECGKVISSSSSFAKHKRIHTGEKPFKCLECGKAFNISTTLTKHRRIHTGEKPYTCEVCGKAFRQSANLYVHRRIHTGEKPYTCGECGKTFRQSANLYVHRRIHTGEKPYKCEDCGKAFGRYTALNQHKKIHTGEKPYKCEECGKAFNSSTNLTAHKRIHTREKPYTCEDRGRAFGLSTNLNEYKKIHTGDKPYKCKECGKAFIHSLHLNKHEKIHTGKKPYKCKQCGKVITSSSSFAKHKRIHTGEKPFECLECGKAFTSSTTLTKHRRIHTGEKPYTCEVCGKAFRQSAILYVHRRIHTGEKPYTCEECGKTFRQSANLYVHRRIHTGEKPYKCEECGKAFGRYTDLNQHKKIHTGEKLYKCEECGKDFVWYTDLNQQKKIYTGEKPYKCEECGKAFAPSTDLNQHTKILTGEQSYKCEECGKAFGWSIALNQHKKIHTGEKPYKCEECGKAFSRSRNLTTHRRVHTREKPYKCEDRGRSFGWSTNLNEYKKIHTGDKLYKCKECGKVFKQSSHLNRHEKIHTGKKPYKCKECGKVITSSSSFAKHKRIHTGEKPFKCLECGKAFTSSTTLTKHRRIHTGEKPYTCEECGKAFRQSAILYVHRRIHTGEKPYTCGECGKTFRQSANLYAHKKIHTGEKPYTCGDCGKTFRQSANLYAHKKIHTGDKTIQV
# Chain of ZNF721 DBD2 (Q8TF20 383-911): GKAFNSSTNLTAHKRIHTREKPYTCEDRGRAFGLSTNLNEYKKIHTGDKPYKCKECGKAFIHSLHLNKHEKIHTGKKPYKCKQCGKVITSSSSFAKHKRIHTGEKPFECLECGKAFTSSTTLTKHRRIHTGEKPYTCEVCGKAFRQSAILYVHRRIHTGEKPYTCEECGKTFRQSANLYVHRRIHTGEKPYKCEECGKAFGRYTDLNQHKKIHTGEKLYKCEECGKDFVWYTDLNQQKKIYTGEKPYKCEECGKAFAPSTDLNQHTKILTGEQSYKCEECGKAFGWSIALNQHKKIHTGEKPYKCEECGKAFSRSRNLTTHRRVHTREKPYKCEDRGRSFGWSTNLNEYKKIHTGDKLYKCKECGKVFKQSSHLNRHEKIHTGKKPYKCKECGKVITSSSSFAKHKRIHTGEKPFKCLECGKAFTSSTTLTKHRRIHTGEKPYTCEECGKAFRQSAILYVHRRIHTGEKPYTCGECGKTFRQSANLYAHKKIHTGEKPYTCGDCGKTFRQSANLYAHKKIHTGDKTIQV
Sequence,binding signal [1] [relative 10-mer count],binding signal [2] [relative 10-mer count]
ACAGCATACC,0.516,0.692
ACACTGCTTG,0.107,0.138
AAACAGTGTC,0.116,0.209
AACAAAGCAG,0.243,0.29
AAAAACAGTC,0.149,0.169
AAAGAAACAG,0.126,0.119
CACTGTTTTC,0.15,0.248
AAACGCTGTT,0.236,0.44
AAAAACAGGA,0.104,0.113
CAGTGTTGCC,0.253,0.686
AACAGCGTAC,0.19,0.275
AAACAGTGTT,0.338,0.546
ACAAAAACAG,0.13,0.173
CGCTGTTTTA,0.126,0.174
AACAGCATAC,0.51,0.709
ATAAAACAGC,0.158,0.214
CAGGGTTGCC,0.155,0.49
AACAGTGTAT,0.129,0.199
CAAAGCAGTG,0.119,0.198
AAAACAGGAT,0.12,0.133

Sequence,binding signal [1] [relative 10-mer count],binding signal [2] [relative 10-mer count]
AAAAACAGCG,0.589,0.668
AAAAGCAGGG,0.207,0.218
AAACGAACAG,0.126,0.0771
GAAAACAGCA,0.299,0.388
AAAAAACAGG,0.278,0.289
AAAACAGGGG,0.112,0.145
AAACAGCGTT,0.388,0.648
CCCTGTTTTC,0.162,0.186
CAGCATCTCC,0.126,0.214
CACAAAACAG,0.147,0.156
AAAAAACAGT,0.466,0.516
AAAACAGTAC,0.126,0.166
ACAGCGTTTC,0.253,0.448
AAAAACAGCA,0.778,0.785
AAGAAAACAG,0.177,0.222
AAGCAGCGTC,0.112,0.133
CGAAAACAGC,0.167,0.261
ACAGTGTCTC,0.106,0.236
ACAGCGTCTC,0.212,0.344
AACAAACAGC,0.119,0.0709
